In the library only some 8.7% were active in any assay of this set; here they are far more common.
JMJD2A Tudor inh: qHTS Assay for Inhibitors of JMJD2A-Tudor Domain; AlphaScreen JMJD2A-Tudor / H3K4me3 peptide binding; Lysine-specific demethylase 4A (Homo sapiens), O75164; Potency, µM (series often up to 114 µM), inactives show at the highest dose activity change, negative = inhibition, hits mostly inhibitors; AID 504339, 2011; 4.4% of 390,000 active; further: on the % scale 0 is the no-effect control and ±100 the full control effect; nearly all actives have a fitted effect of over 50% in size
BAZ2B block: qHTS Assay for Inhibitors of BAZ2B; Bromodomain adjacent to zinc finger domain protein 2B (Homo sapiens), Q9UIF8; AlphaScreen BAZ2B-H3K14Ac peptide displacement; Potency, µM (series often up to 114 µM), for inactives: at the highest dose activity change, negative = inhibition, hits mostly inhibitors; 4.4% of 360,000 active; AID 504333, 2011; further: on the % scale 0 is the no-effect control and ±100 the full control effect; nearly all actives have a fitted effect of over 60% in size
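AlphaScreen displacement: compounds (up to 110uM) incubated 30 min at room temperature with a preformed 50 nM BAZ2B/50 nM biotinylated H3K14Ac peptide complex in PBS pH 7.4 with Tween-20. Donor and acceptor beads at 10 ug/mL final added, 20 min light-protected before reading.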
HP1b chromo inh: HTS for Inhibitors of HP1-beta Chromodomain Interactions with Methylated Histone Tails; Chromobox protein homolog 1 (Homo sapiens), P83916; AlphaScreen HP1-beta / biotin-H3K9me3 peptide binding; Potency, µM (top dose mostly 114 µM), without a hit: at the top dose activity change, negative = inhibition, usual class: inhibitors; 0.56% of 390,000 active; AID 540317, 2011; further: nearly all actives have a fitted effect of over 70% in size
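AlphaScreen: HP1-beta (50 nM) preformed 30 min with biotin-H3(1-18)K9me3 peptide (50 nM) in PBS pH 7.4, 0.01% Tween-20. Compound added for 30 min at RT, then streptavidin donor/nickel chelate acceptor beads (10 ug/mL) for 30 min.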
Sfp inh: qHTS Assay for Inhibitors of Bacillus subtilis Sfp phosphopantetheinyl transferase (PPTase); 4'-phosphopantetheinyl transferase ffp (Bacillus subtilis), Q9F4F7; Biochemical Sfp PPTase activity, qHTS; Potency, µM, for inactives: largest response in the series, negative = inhibition, actives largely listed as inhibitors; 3.5% of 310,000 active;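 further: the enzyme is Sfp with the accession as filed and its product quenches rhodamine fluorescence; 0% = enzyme reaction without inhibitor and -100% = no enzyme wells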
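Fluorescence-quenching assay with 15 nM Sfp, 5 uM rhodamine-CoA and 12.5 uM BHQ-2-labelled ybbR peptide in pH 7.6 Hepes/MgCl2 buffer. Enzyme was pre-incubated with compound for 15 min at room temperature. Rate was taken from the 30-min fluorescence change (525/598 nm).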
12-LOX inh: Primary qHTS assay for inhibitors of human arachidonate 12S-lipoxygenase (ALOX12): Round 2. Polyunsaturated fatty acid lipoxygenase ALOX12 (Homo sapiens), P18054. purified 12hLO, xylenol orange hydroperoxide absorbance. Potency, µM (top dose mostly 108 µM), inactives show at the top dose activity change, negative = inhibition, most hits filed as inhibitors. 1.1% of 580,000 active. AID 1671190, 2021; further: on the % scale 0 is the no-effect control and ±100 the full control effect
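Purified human 12hLO (150 nM final) in 25 mM Hepes, 0.01% Triton X-100, pH 7.0 was preincubated 15 min at room temperature with compound. Then 40 uM arachidonic acid was added, 30 min. Hydroperoxide was read by Fe-XO absorbance ratio 573/405 nm.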
G9a block: qHTS Assay for Inhibitors of Histone Lysine Methyltransferase G9a; G9a H3K9 monomethylation, AlphaScreen, 2 h; Histone-lysine N-methyltransferase EHMT2 (Homo sapiens), Q96KQ7; 8.8% of 350,000 active; Potency, µM (doses to about 102 µM), inactives show at the top dose activity, negative = inhibition, usual class: inhibitors; further: on the % scale 0 is the no-effect control and ±100 the full control effect; nearly all actives have a fitted effect of over 75% in size
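Quantitative HTS format: methyltransferase activity on a biotin-tagged H3K9 peptide is measured by AlphaScreen, using a rabbit anti-monomethyl-H3K9 antibody with streptavidin donor and anti-IgG acceptor beads. Final levels are 20 nM enzyme, 500 nM peptide, 20 uM SAM; 2 h RT.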
* = called active by the depositor; ? = inconclusive; · = no result shown; ! = a repeat was not active; [ ] = another dose, or the depositor's remark. The call rests on the fitted dose curve; in most records, active means well fitted curve in the direction sought with a large enough effect; inconclusive means small, poorly fitted or top-dose-only effect, or another doubt; inactive means no such curve, though single readings can be large; an effect the other way counts as inactive or inconclusive. Potency means the concentration at half of the fitted maximal effect.

SMILES	JMJD2A Tudor inh	BAZ2B block	HP1b chromo inh	Sfp inh	12-LOX inh	G9a block
O=C1CC2(CCN(Cc3ccccn3)C2)Nc2ccccc2N1 (stereo not given)	·	·	·	·	87%	·
COc1ccc(CCNCc2ccc(F)cc2)cc1OC	-8%	13%	29%	1%	-2%	77%[59 µM]
CCOC(=O)CC(SP(=S)(OC)OC)C(=O)OCC (stereo not given)	·	·	·	40µM*	23µM*!	?
CC1=NCCc2c1[nH]c1cc(O)ccc21	-19%	4%	39%	79µM*!	?	1.4µM*!
O=C1NCc2ccccc2CC12CCCN(Cc1cccnc1)C2 (stereo not given)	·	·	·	·	8%[6.33 µM]	·
COc1cc2c(cc1OCc1ccncc1)NC(=O)C21CCN(c2nc(C)cc(C)n2)CC1	·	·	·	·	3%	·
Cc1ccc(/C=C2\C(=O)NC(=S)N(c3ccc(F)cc3)C2=O)o1	50µM*	56µM*	-17%	45µM*	?	4µM*
O=C(O)c1ccc(-n2c(O)c(/C=C3\C=Nc4ccccc43)c(=O)[nH]c2=O)cc1	-12%	-16%	5%	-4%	?	45µM*
CCOc1nc(NC(C)C)nc(N2CC3CC(C2)c2cccc(=O)n2C3)n1 (stereo not given)	20µM*	11%	?	0%	-3%	-28%
CCN(CC)S(=O)(=O)c1ccc(NN=C(C#N)C#N)cc1	?	?	?	8%	?	?
C#C[C@H]1CN2CC[C@H]1C[C@@H]2CNC(=O)c1ccc(N(C)C)cc1	·	·	·	·	32%[176 µM]	·
CN1c2ncccc2CN(Cc2ccccn2)CC[C@H]1CO	·	·	·	·	228%[176 µM]	·
CC1CCN(CC#CCOc2ccc(Cl)cc2)CC1	35µM*	50µM*	?	-22%	?	19%[0.501 µM]
COc1ccc(Cn2c(O)c(/C=N/NC(=O)c3ccncc3)c(=O)[nH]c2=O)cc1	?	?	48%	9%	0%	?
CSc1cccc(NC(=O)NC[C@H]2C[C@@H]3CCN2C[C@@H]3CN2CCN(c3ccccc3)CC2)c1	·	·	·	·	74%	·
CCn1cc(C(=O)O)c(=O)c2cc(F)c(N3CCNCC3)cc21	·	-8%	·	-5%	?	8.9µM*!
COc1ccc(-n2c(/C=C/c3ccc(O)c(OC)c3)nc3ccccc3c2=O)cc1	-6%	-13%	78%	1%	?	·
CCOc1cc(CNCCc2ccccc2F)ccc1OC	45µM*	40µM*	-36%	-11%	?	8.9µM*
Cc1cc2ccccc2n1CCNC(=O)COc1ccccc1	20µM*	?	?	7%	?	50µM*
O=c1[nH]c(SCc2n[nH]c(=S)n2-c2ccccc2)nc2ccccc12	7.9µM*	-10%	24%	8%	?	?
CCC(CC)c1cc([C@H]2CN3CC[C@H]2C[C@@H]3CNC(=O)CCCC(=O)O)nc(-c2ccncc2)n1	·	·	·	·	59%	·
COC(=O)C1=C(c2ccccc2OCc2ccccc2)C[C@@H]2CC[C@H]1N2C(=O)NCc1ccc(Cl)cc1	-15%	-5%	29%	·	-6%	-6%[0.501 µM]
COc1cccc(-n2c(CN3CCN(C)CC3)nc3ccc([N+](=O)[O-])cc3c2=O)c1	-17%	-33%	2%	7.9µM*	11%	?
O=C1Nc2ccccc2C12CCN(Cc1ccc(C(F)(F)F)cc1)CC2	·	·	·	·	2%[6.33 µM]	·
O=C1NCc2ccccc2CC12CCN(Cc1ccc(Br)cn1)C2 (stereo not given)	·	·	·	·	2%[6.33 µM]	·
SMILES	JMJD2A Tudor inh	BAZ2B block	HP1b chromo inh	Sfp inh	12-LOX inh	G9a block
O=C(NC1CCS(=O)(=O)C1)c1cn(Cc2ccccc2)c2ccccc12 (stereo not given)	·	·	·	·	-1%	·
COc1cc(/C=C(/C)[N+](=O)[O-])ccc1OCc1ccccc1Cl	-28%	?	-1%	14µM*	·	10µM*
CC1=C(O)C(=O)C=C2C1=CC=C1[C@@]2(C)CC[C@@]2(C)[C@@H]3C[C@](C)(C(=O)O)CC[C@]3(C)CC[C@]12C	·	·	·	·	2.4µM*!	·
O=C1CC(N2CC2)C(=O)N1c1ccccc1 (stereo not given)	·	·	·	·	-5%	·
COc1cc(OC)c(OC)cc1CN1CCN(C(=O)COc2ccc3ccccc3c2)CC1	3.2µM*	45µM*	50µM*	-21%	?	10µM*
CCOC(=O)C1CCN(/C=C2/C(=O)NC(=S)N(c3ccccc3F)C2=O)CC1	1%	-10%	13%	-9%	-21%	·
COC(=O)C1=C(c2ccc(OC)c(OC)c2)C[C@@H]2CC[C@H]1N2C(=O)NCc1ccco1	-1%	5%	31%	·	?	-2%[0.501 µM]
O=C1NCCCCCCN(Cc2ccncc2F)[C@H]2CCC[C@@H]12	·	·	·	·	164%	·
CC(C)NC(=O)NC[C@H]1C[C@@H]2CCN1C[C@@H]2c1cc(C2CCCC2)nn1C	·	·	·	·	2%[176 µM]	·
O=C1NC2(CCN(Cc3ccncc3)C2)OCc2ccccc21 (stereo not given)	·	·	·	·	58%[176 µM]	·
N#C/C(=C\c1ccc(O)c(O)c1)C(N)=S	·	·	·	0.18µM*	?	·
O=C(c1ccc(C(F)(F)F)cc1)N1CCC(C(=O)O)(c2ccccc2)CC1	·	·	·	·	3%[6.33 µM]	·
CC(C)(C)P(=O)(N1CCOCC1)N1CCOCC1	-6%	2%	27%	12%	247%	2%
O=C(N1CCCCCC1)N1CC1	3%	·	11%	·	-2%	·
COc1ccc(C(=O)Cn2c(NCCCl)nc3ccccc32)cc1	-7%	-26%	34%	24%	?	?
O=C(N/N=C/c1c(O)n(CCc2ccc(F)cc2)c(=O)[nH]c1=O)c1ccncc1	?	50µM*	30%	-5%	0%	123%[59 µM]
O=C(COc1ccc(Cl)cc1)N1CCN(C2CCCC2)CC1	20µM*	50µM*	?	-6%	?	8.9µM*
COC[C@H]1OC(=O)c2coc3c2[C@@]1(C)C1=C(C3=O)[C@@H]2CC[C@H](O)[C@@]2(C)C[C@@H]1OC(C)=O	·	·	·	·	-3%[57.4 µM]	·
COc1ccc(Br)cc1CNCCc1ccc2c(c1)OCO2	25µM*	·	?	·	?	·
CCCCn1c(NC(=O)c2ccco2)c(C(=O)OCC)c2nc3ccccc3nc21	-17%	9%	55%	50µM*	?	?
Cc1[nH]n(-c2ccccc2)c(=O)c1C(c1cccc([N+](=O)[O-])c1O)c1c(C)[nH]n(-c2ccccc2)c1=O	50µM*	32µM*	?	-5%	25µM*	45µM*
CN(C)c1ccc(CN2CC=C(c3ccc(F)cc3)CC2)cc1	50µM*	50µM*	-38%	-13%	?	?
COc1ccc(-n2c(/C=C/c3ccc(O)cc3)nc3ccccc3c2=O)cc1	-10%	3%	52%	-4%	0%	86%
CC(=O)NCCc1c[nH]c2ccccc12	-5%	?	25%	21%	?	2%[59 µM]
